TGFb SMAD3 inh: qHTS for Inhibitors of TGF-b; 1.2% of 410,000 active; Potency, µM (titrated, usually from 46.1 µM), without a hit: at the top dose activity, negative = inhibition, actives largely listed as inhibitors; HepG2 CAGA-GFP TGF-b/SMAD3 reporter, GFP fluorescence, 18 h; TGF-beta stimulated, 500 pg/mL final; further: potency means the concentration at half of the fitted maximal effect; on the % scale 0 is the no-effect control and ±100 the full control effect; nearly all actives have a fitted effect of over 65% in size
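HEPG2 CAGA-GFP reporter cells (1000/well, DMEM with 1% FBS) received compounds, then recombinant TGF-beta at 500 pg/mL final for 18 hours at 37 degrees C. Per-cell GFP summed per well was normalised to unstimulated and stimulated DMSO controls before curve fitting.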
S-ASM inh: Inhibitors of Secretory Acid Sphingomyelinase (S-ASM): qHTS; Sphingomyelin phosphodiesterase (Homo sapiens), P17405; placental ASM, HMU-PC fluorogenic substrate, 60 min; Potency, µM (titrated, usually from 57.5 µM), for the others: top-dose activity change, negative = inhibition, hits mostly inhibitors; 0.006% of 340,000 active; AID 504937, 2011; further: potency means the concentration at half of the fitted maximal effect
Target sequence (P17405 47-631 limits assumed): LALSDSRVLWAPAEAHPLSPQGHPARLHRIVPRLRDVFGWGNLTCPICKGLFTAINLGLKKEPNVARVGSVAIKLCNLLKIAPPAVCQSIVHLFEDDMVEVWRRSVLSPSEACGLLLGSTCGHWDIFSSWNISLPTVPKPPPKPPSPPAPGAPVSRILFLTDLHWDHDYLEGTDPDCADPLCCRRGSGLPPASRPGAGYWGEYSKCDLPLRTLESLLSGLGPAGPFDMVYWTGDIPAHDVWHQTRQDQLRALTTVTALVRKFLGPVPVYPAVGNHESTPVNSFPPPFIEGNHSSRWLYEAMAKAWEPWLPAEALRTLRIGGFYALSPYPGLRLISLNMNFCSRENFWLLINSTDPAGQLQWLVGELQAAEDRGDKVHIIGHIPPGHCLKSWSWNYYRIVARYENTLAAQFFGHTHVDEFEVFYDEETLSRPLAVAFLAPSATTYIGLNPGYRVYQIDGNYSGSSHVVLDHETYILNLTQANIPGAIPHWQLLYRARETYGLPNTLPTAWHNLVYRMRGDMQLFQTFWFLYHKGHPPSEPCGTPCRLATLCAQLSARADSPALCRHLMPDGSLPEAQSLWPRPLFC
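qHTS format. ASM enzyme prepared from human placenta hydrolyses the fluorogenic substrate HMU-PC0 (9 uM final) over 60 min at 37 °C after a 10 min compound preincubation.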
TDP1 cell CPT: qHTS for Inhibitors of human tyrosyl-DNA phosphodiesterase 1 (TDP1): qHTS in cells in presence of CPT; 12% of 420,000 active; Potency, µM (doses to about 46.2 µM), for inactives: at the top dose activity change, negative = growth inhibition, hits mostly inhibitors; AID 686979, 2013; chicken DT40 Tdp1-/-;hTDP1 cells + 20 nM CPT, ATP luminescence, 48 h; further: potency means the concentration at half of the fitted maximal effect; on the % scale 0 is the no-effect control and ±100 the full control effect; nearly all actives have a fitted effect of over 55% in size
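Cell growth measured by CellTiter-Glo luminescence after a minimum 48 h, 37 C compound exposure with 20 nM CPT in Tdp1-knockout DT40 cells stably expressing hTDP1, seeded 400/well; qHTS titration format.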
IL-1B inflam inh: qHTS for Inhibitors of Inflammasome Signaling: IL-1-beta AlphaLISA Primary Screen | THP-1 LPS/ATP IL-1B secretion, AlphaLISA, 16 h; stronger effect = lower value | activity change, % at 57.5 µM | 4.7% of 360,000 active; in the data active means activity change below about -50%; inconclusive means mostly about -30% to -49%; further: on the % scale 0 is the no-effect control and ±100 the full control effect
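Secreted IL-1B measured by AlphaLISA bead assay after 16 h compound exposure of THP-1 cells; compounds (final up to 57.5 uM) added 1 h before LPS (250 ng/mL) and ATP (1.25 mM) stimulation; lower signal means less secretion.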
TDP1 cell noCPT: qHTS for Inhibitors of human tyrosyl-DNA phosphodiesterase 1 (TDP1): qHTS in cells in absence of CPT; DT40 Tdp1-/- hTDP1 cells, no CPT, ATP luminescence, 48 h; Potency, µM (series often up to 46.2 µM), inactives show at the top dose activity change, negative = growth inhibition, hits mostly inhibitors; 15% of 420,000 active; AID 686978, 2013; further: potency means the concentration at half of the fitted maximal effect; on the % scale 0 is the no-effect control and ±100 the full control effect; nearly all actives have a fitted effect of over 55% in size
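A cellular qHTS used chicken DT40 cells lacking endogenous Tdp1 but carrying stably transfected human TDP1. Compounds were applied without camptothecin, and cell growth kinetics were judged by ATP-dependent luminescence after ≥48 hr.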
HepG2 tox: qHTS for Inhibitors of TGF-b: Cytotox Counterscreen. AID 588856, 2011. HepG2 CAGA-GFP viability, ATP luminescence, 18 h. Potency, µM (series often up to 46.1 µM), inactives show at the top dose activity change, negative = cytotoxicity, usual class: cytotoxic. 0.76% of 410,000 active; further: potency means the concentration at half of the fitted maximal effect
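HepG2 CAGA-GFP cells (1000/well, DMEM with 1% FBS) received compound, then TGF-beta at 500 pg/mL final, and were incubated 18 hours at 37 degrees C. Viability was read by CellTiter-Glo luminescence. Media-only wells were set as complete cell-killing and DMSO as no toxicity.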
* hit, by the source's call. Rows were chosen to be rich in hits. Some 19% of all compounds tested hit in one or more screens of this group. Unless noted, the call rests on the fitted dose curve; in most records, active means well fitted curve in the direction sought with a large enough effect; inconclusive means small, poorly fitted or top-dose-only effect, or another doubt; inactive means no such curve, though single readings can be large; an effect the other way counts as inactive or inconclusive.

COc1ccc(C(=O)Oc2c(CN3CCOCC3)cc(Cl)c3cccnc23)cc1OC was read as TGFb SMAD3 inh -11%, S-ASM inh 1%, TDP1 cell CPT 5µM*, IL-1B inflam inh 0, TDP1 cell noCPT 5.6µM* and HepG2 tox -29%.
Screening O=c1[nH]c2ccccc2c(=O)n1-c1ccc(Cl)c(Cl)c1 returned TGFb SMAD3 inh 2%, TDP1 cell CPT inconclusive, TDP1 cell noCPT -14% and HepG2 tox 0%.
O=c1[nH]cnc2[nH]ncc12 was read as TGFb SMAD3 inh -3%, S-ASM inh 0%, TDP1 cell CPT inconclusive, IL-1B inflam inh 18, TDP1 cell noCPT -4% and HepG2 tox 3%.
For O=C(CCl)NN=C(c1ccccc1)c1ccccc1 the results were TGFb SMAD3 inh -3%, S-ASM inh -2%, TDP1 cell CPT 5.8µM*, IL-1B inflam inh -77*, TDP1 cell noCPT 5.2µM* and HepG2 tox -1%.
`Clc1cccc(C2NCc3ccccc3-n3cccc32)c1` (stereo unspecified) gave TGFb SMAD3 inh 0%, S-ASM inh 1%, TDP1 cell CPT inconclusive, IL-1B inflam inh 17, TDP1 cell noCPT inconclusive and HepG2 tox -2%.
For CCCCNCC(O)c1ccc(O)cc1 (stereo unspecified) the results were TDP1 cell CPT 18% and TDP1 cell noCPT -3%.
For COc1ccc(Br)cc1C1SCC(=O)Nc2c1c(C)nn2-c1ccccc1C (stereo unspecified) the results were TGFb SMAD3 inh -20%, TDP1 cell CPT inconclusive, TDP1 cell noCPT 18µM* and HepG2 tox -22%.
C=CC[C@@H](C)CC(=O)C(CCCN=[N+]=[N-])SOOc1ccccc1 (stereo partly specified) was read as TGFb SMAD3 inh inconclusive, S-ASM inh 4%, TDP1 cell CPT inconclusive, IL-1B inflam inh 0, TDP1 cell noCPT inconclusive and HepG2 tox -14%.
For S=P(N1CCCCCC1)(N1CC1)N1CC1 the results were TGFb SMAD3 inh 8%, S-ASM inh -1%, TDP1 cell CPT 3.3µM*, IL-1B inflam inh -8, TDP1 cell noCPT 4.1µM* and HepG2 tox -2%.
For CC(=O)OCC(=O)C1CCC2C3CC=C4CC(O)CC[C@@]4(C)C3CC[C@]12C (stereo partly specified) the results were TDP1 cell CPT 2% and TDP1 cell noCPT -1%.
N#CCCn1cc(C(=O)NCc2ccccc2)c(-c2ccccc2)n1 was read as TGFb SMAD3 inh 4%, S-ASM inh -7%, TDP1 cell CPT 10%, IL-1B inflam inh 13, TDP1 cell noCPT 5% and HepG2 tox 3%.
`Cn1c(CCCC(=O)O)nc2cc(N(CCCl)CCCl)ccc21` gave TDP1 cell CPT inconclusive and TDP1 cell noCPT 19µM*.
For COc1ccccc1CCNCc1cccc(C(F)(F)F)c1 the results were TGFb SMAD3 inh 1%, S-ASM inh 4%, TDP1 cell CPT -3%, IL-1B inflam inh 0, TDP1 cell noCPT -2% and HepG2 tox 13%.
For N[C@@H](CCP(=O)(O)O)C(=O)O the results were TDP1 cell CPT 2% and TDP1 cell noCPT 1%.
Screening CCOC(=O)C1=C(NC(=S)NC(=O)c2ccccc2)c2ccccc2CC12CCCC2 returned TGFb SMAD3 inh -26%, S-ASM inh 0%, TDP1 cell CPT 16µM*, IL-1B inflam inh inconclusive, TDP1 cell noCPT 18µM* and HepG2 tox -16%.
Screening COc1ccc(CN2CCNCC2)cc1 returned TGFb SMAD3 inh 1%, S-ASM inh -5%, TDP1 cell CPT -15%, IL-1B inflam inh 37, TDP1 cell noCPT inconclusive and HepG2 tox 2%.
For O=C(C1CCN(c2nc3ccc(Br)cc3s2)CC1)N1CCC2(CC1)OCCO2 the results were TGFb SMAD3 inh -1%, S-ASM inh -7%, TDP1 cell CPT 12µM*, IL-1B inflam inh -29, TDP1 cell noCPT 12µM* and HepG2 tox -12%.
Screening COc1ccc2c(c1)c(C(=O)CN1CCC3(CC1)OCCO3)c(C)n2Cc1ccccc1 returned TGFb SMAD3 inh 1%, S-ASM inh -6%, TDP1 cell CPT -10%, IL-1B inflam inh -8, TDP1 cell noCPT -27% and HepG2 tox -21%.
Screening O=C(NN=Cc1ccc(N(CCCl)CCCl)cc1Cl)c1cccnc1 returned TGFb SMAD3 inh 5µM*, S-ASM inh 58%, TDP1 cell CPT inconclusive, IL-1B inflam inh -6, TDP1 cell noCPT 23µM* and HepG2 tox -56%.
Screening O=C1NCN(c2ccccc2)C12CCN(C(CCc1ccccc1)c1nnnn1C1CCCC1)CC2 (stereo unspecified) returned TGFb SMAD3 inh 11µM*, TDP1 cell CPT inconclusive, IL-1B inflam inh inconclusive, TDP1 cell noCPT inconclusive and HepG2 tox -32%.
C[C@@H]1O[C@@H](O[C@@H]2C=C3CCC4C(CC[C@]5(C)[C@@H](c6ccc(=O)oc6)CC[C@]45O)[C@@]3(C)CC2)[C@H](O)[C@H](O)[C@H]1O (stereo partly specified) was read as TGFb SMAD3 inh -98%, S-ASM inh 0%, TDP1 cell CPT 0.058µM*, IL-1B inflam inh -52*, TDP1 cell noCPT 0.015µM* and HepG2 tox -68%.
